Data on 11 compounds can be found in PubChem BioAssay (Tox21).

Unmarked numbers belong to inactive results. Records with an inconclusive call do not appear. Active and inactive are the calls of the source. Unless noted, the call rests on the fitted dose curve; in most records, active means well fitted curve in the direction sought with a large enough effect in the repeat runs; inconclusive means weak or mixed curves; inactive means no such curve, though single readings can be large; an effect the other way counts as inactive or inconclusive.

The nature of test [1]: qHTS assay for small molecule agonists of the p53 signaling pathway (AID 651631; calls by dose curve; further: nearly all actives have a fitted effect of over 15% in size; further: potency means the concentration at half of the fitted maximal effect). In short, it runs like this: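 HCT-116 cells carrying a beta-lactamase reporter under p53 response elements were dosed with compound for 16 h at 37 °C. LiveBLAzer B/G FRET substrate was then added for 2 h at room temperature, and fluorescence intensity was read to detect pathway agonism.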
Background: Quantitative high-throughput screening tests each substance at several concentrations.

For test [2], the target named is Nuclear receptor subfamily 1 group I member 3 (Homo sapiens) (UniProt Q14994). Kind of test: qHTS assay to identify small molecule agonists of the constitutive androstane receptor (CAR) signaling pathway (AID 1224839). Further: nearly all actives have a fitted effect of over 15% in size. Further: potency means the concentration at half of the fitted maximal effect. In outline: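 HepG2 cells stably co-transfected with hCAR and a CYP2B6-2.2kb luciferase reporter; compounds at 15 concentrations with 0.75 uM PK11195 present. After 24 hr at 37 C, luciferase read by ONE-Glo luminescence.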
Sequence of Nuclear receptor subfamily 1 group I member 3 (Homo sapiens) (Q14994 whole entry, looked up): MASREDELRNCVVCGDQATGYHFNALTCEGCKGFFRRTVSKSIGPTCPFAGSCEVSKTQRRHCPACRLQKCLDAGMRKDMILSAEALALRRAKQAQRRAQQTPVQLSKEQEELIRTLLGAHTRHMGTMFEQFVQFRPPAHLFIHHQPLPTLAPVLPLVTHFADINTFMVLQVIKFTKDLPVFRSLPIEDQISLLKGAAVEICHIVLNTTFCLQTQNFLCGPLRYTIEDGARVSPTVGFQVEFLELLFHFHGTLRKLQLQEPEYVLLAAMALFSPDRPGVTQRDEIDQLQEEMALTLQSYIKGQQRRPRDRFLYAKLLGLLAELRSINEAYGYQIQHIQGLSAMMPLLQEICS

The nature of test [3]: qHTS assay to identify small molecule agonists of the hypoxia (HIF-1) signaling pathway - cell viability counter screen (AID 1224844; calls by dose curve; further: nearly all actives have a fitted effect of over 50% in size; further: potency means the concentration at half of the fitted maximal effect). In short, it runs like this: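 CellTiter-Glo luminescence read-out, 30 min RT, taken in the same wells as the beta-lactamase HRE reporter assay; HRE-bla ME-180 cells, 0.5% dialyzed FBS, 17 hr compound treatment at 37C, 5% CO2.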
Test [4] in a line: qHTS RealTime-Glo MT Cell Viability Assay in HepG2 cells - 8 hour (AID 1224873). Further: nearly all actives have a fitted effect of over 55% in size. In outline: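 HepG2 cells (600/well) mixed with RealTime-Glo MT reagent, settled 5 h at 37 C/5% CO2 before compound addition. Nonlytic NanoLuc luminescence from viable-cell prosubstrate reduction read repeatedly during 40 h treatment at 37 C.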
The nature of test [5]: qHTS assay to identify small molecule antagonists of the progesterone receptor (PR) signaling pathway - cell viability counter screen (AID 1346798). Further: nearly all actives have a fitted effect of over 50% in size. Further: potency means the concentration at half of the fitted maximal effect. In short, it runs like this:
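PR-UAS-bla HEK293T cells, 3,000/well in 2% charcoal-stripped FBS medium, dosed with compounds plus R5020 agonist and incubated 16 h at 37C. Viability then measured in the same wells by CellTiter-Glo luminescence after 30 min at RT.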

A short description of test [6]: Human pregnane X receptor (PXR) small molecule agonists, qHTS cell viability counter screen (AID 1346977). Further: nearly all actives have a fitted effect of over 50% in size. Further: potency means the concentration at half of the fitted maximal effect. In short, it runs like this: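 PXR-Luc HepG2 cells (2,000/well, 5% charcoal-stripped FBS) preincubated 5 hr, then exposed to compounds 24 hr at 37 C. Viability read in the same wells by CellTiter-Fluor fluorescence, reagent added at 23 hr, 1 hr incubation.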

Test [7] deals with Cytochrome P450 3A4 (Homo sapiens) (UniProt P08684). In words: Cytochrome P450 Family 3 Subfamily A Member 4 (CYP3A4) small molecule antagonists: luciferase reporter qHTS assay (AID 1671201). Further: nearly all actives have a fitted effect of over 50% in size. Further: potency means the concentration at half of the fitted maximal effect. In outline: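 P450-Glo CYP3A4 luminescent assay: compounds preincubated 10 min at room temperature with enzyme and proluciferin substrate, NADPH regeneration added, 1 h room-temperature reaction, stopped with luciferin detection reagent; luminescence read after 20 min. Ketoconazole positive control.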
Sequence of Cytochrome P450 3A4 (Homo sapiens) (P08684 whole entry, looked up): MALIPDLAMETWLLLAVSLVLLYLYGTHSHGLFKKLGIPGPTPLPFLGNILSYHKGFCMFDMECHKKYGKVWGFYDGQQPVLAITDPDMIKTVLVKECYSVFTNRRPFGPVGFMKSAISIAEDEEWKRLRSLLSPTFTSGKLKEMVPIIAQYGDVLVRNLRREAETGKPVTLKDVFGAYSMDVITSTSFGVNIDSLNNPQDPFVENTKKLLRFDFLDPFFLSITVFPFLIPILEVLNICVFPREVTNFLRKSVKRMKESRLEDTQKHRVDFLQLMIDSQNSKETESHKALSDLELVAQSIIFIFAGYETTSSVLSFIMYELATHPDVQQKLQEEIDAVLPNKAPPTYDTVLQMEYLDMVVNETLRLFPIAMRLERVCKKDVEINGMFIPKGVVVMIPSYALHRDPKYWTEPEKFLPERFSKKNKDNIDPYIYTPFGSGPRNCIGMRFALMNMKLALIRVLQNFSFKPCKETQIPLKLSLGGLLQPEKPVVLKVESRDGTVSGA
(In general: In a reporter assay the amount or activity of a reporter protein is the signal.)

Test [8] in a line: qHTS assay to test for compound auto fluorescence at 535 nm (green) in HepG2 cells (AID 720675).
The nature of test [9]: qHTS assay to test for compound auto fluorescence at 590 nm (red) in HEK293 cells (AID 720679). In short, it runs like this: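 Red autofluorescence, HEK293 cells: 2,000 cells/well; attach 4-5 hr 37C; add 23 nL cpd or DMSO; incubate o/n 37C 5% CO2; read Ex540/Em590; Rose Bengal sodium reference.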
A short description of test [10]: qHTS assay to test for compound auto fluorescence at 590 nm (red) in HepG2 cell free culture (AID 720684). In outline:
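Rose Bengal sodium served as the reference for red signal. Test compounds were dispensed into serum-containing MEM (10% FBS) without cells, and plates were read at 540/590 nm.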

Test [11] can be described thus: qHTS assay to test for compound auto fluorescence at 460 nm (blue) in HepG2 cell free culture (AID 720685). In outline: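 Cell-free plates of MEM plus 10% FBS received 23 nL compound or DMSO vehicle; blue-channel (405/460 nm) intensity scored against triamterene as reference fluorophore.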
A short description of test [12]: qHTS assay to test for compound auto fluorescence at 535 nm (green) in HepG2 cell free culture (AID 720686).
Test [13] in a line: qHTS assay to test for compound auto fluorescence at 460 nm (blue) in HepG2 cells (AID 720687). In short, it runs like this:
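HepG2 cells in MEM with 10% FBS, attached overnight at 37 C, were exposed to compound or DMSO for 1 hr at 37 C, 5% CO2. Blue fluorescence was read at 405/460 nm, with triamterene as reference fluorophore.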

Test [14] can be described thus: qHTS assay to identify small molecule agonists of the RXR signaling pathway - cell viability counter screen (AID 1159529). Further: nearly all actives have a fitted effect of over 50% in size. Further: potency means the concentration at half of the fitted maximal effect. In outline: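 RXR-alpha-UAS-bla HEK 293T cells in medium with 2% charcoal-stripped FBS were pre-incubated 5 hr, then compound-treated 16 hr at 37 C. Viability was read by CellTiter-Glo luminescence in the same wells as the beta-lactamase assay, with tetraoctyl ammonium bromide as positive control.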

Test [15] in a line: qHTS RealTime-Glo MT Cell Viability Assay in HEK293 cells - 16 hour (AID 1224872). Further: nearly all actives have a fitted effect of over 50% in size. Further: potency means the concentration at half of the fitted maximal effect. In short, it runs like this:
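Tox21 10K qHTS, HEK293, 600 cells/well, RealTime-Glo reagent co-dispensed with cells; 5 h preincubation, compound by pintool, 37 C, luminescence at 0–40 h.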

Test [16] is described as follows: qHTS assay to identify small molecule agonists of the estrogen receptor beta (ER-beta) signaling pathway - cell viability counter screen (AID 1259380). Further: nearly all actives have a fitted effect of over 30% in size. Further: potency means the concentration at half of the fitted maximal effect. In short, it runs like this:
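Luminescence read-out (CellTiter-Glo, 30 min, room temp) taken in the same wells as the beta-lactamase reporter assay; ER-beta-UAS-bla HEK293T cells exposed to DMSO-dissolved compounds for 16 hr at 37C in 2% charcoal-stripped FBS medium.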

Test [17] is described as follows: Caspase-3/7 induction in CHO-K1 cells by small molecules, qHTS cell viability counter screen (AID 1346979). Further: nearly all actives have a fitted effect of over 35% in size. Further: potency means the concentration at half of the fitted maximal effect. In outline:
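Wild-type CHO-K1 cells (1,500/well) treated with compound after 5 h plating; after 16 h at 37C, viability read as CellTiter-Fluor fluorescence following 1 h reagent incubation, in the same wells as the caspase read.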

The nature of test [18]: qHTS assay to identify small molecule antagonists of the estrogen related receptor signaling pathway with the pleiotropic PPARgamma coactivator (PGC) from Tox21 10K library - cell viability counter screen (AID 1224840; active means well fitted cell-killing curve with a large enough effect in the repeat runs, not every such curve was filed as active; further: nearly all actives have a fitted effect of over 40% in size; further: potency means the concentration at half of the fitted maximal effect). In short, it runs like this:
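Fluorescence read-out of CellTiter-Fluor viability reagent, added after cells had been exposed to compound in DMSO for 17.5 h at 37 C; 30 min development at 37 C/5% CO2. Cells: PGC/ERR line, 2,000/well.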

The nature of test [19]: qHTS assay to identify small molecule agonists of H2AX - cell viability counter screen (AID 1224847; calls by dose curve; further: nearly all actives have a fitted effect of over 30% in size; further: potency means the concentration at half of the fitted maximal effect). In short, it runs like this:
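CHO-K1 cells plated overnight at 37C, then exposed 3 h at 37C to compounds at 15 concentrations (0.76% DMSO final). Viability by CellTiter-Glo luminescence after 30 min at room temperature.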

The nature of test [20]: qHTS assay to identify small molecule agonists of the androgen receptor (AR) signaling pathway in the presence of an antagonist - cell viability counter screen (AID 1259379). Further: nearly all actives have a fitted effect of over 25% in size. Further: potency means the concentration at half of the fitted maximal effect. In outline:
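Viability counter screen: CellTiter-Fluor fluorescence, measured in the same wells as the luciferase read-out. MDA-kb2 cells, 3,000/well, with nilutamide at 3.0uM final and compounds at 15 concentrations, 16 hr at 37C, 0% CO2.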

Turning to `CCCCC(CC)COC(=O)c1ccc(C(=O)OCC(CC)CCCC)cc1` (stereo not drawn), in test [1], the Potency result is “inactive”.

Consider `OC(Cc1ccccc1Cl)(Cn1[nH]cnc1=S)C1(Cl)CC1` (stereo not drawn), for which the Potency result in [2], in test [3], in test [4], in test [5] and in test [6] was “inactive” in each case. For the same compound, the Potency in test [7] was 5.64 µM (active).

As to `Cc1nnc2n1-c1sc(CCc3ccc(CC(C)C)cc3)cc1C(c1ccccc1Cl)=NC2C` (stereo not drawn), the Potency entry in test [8], in [11], in test [12] and in test [13] was “inactive” throughout. Also, the outcome in [9] and in [10] was inactive. For the same compound, the Potency was 23.9 µM (active) in test [14]; 19 µM (active) in test [3]; 19 µM (active) in test [15]; 29.8 µM (active) in test [16]; 29.8 µM (active) in test [17].

Take `C=CC(=O)OCCCC`: the Potency entry in [1] was “inactive”.

Consider `CCN(CC)C(=O)Cl`, for which the Potency result in test [14], in [2], in [18], in [3], in [19] and in test [15] was “inactive” in each case. The Potency result in test [4], in [20], in test [16], in test [5], in [6] and in test [17] was “inactive” in each case. Further, the Potency entry in test [7] was “inactive”.

Take `Nc1ccc([N+](=O)[O-])cc1`: the Potency entry in [8], in [11], in [12], in test [13] and in test [4] was “inactive” in each case. In addition, the call in test [9] and in test [10] was inactive. Further, the Potency in [18] was 30.6 µM (active); in test [19], 101 µM (active); in test [15] it was 21.9 µM (active); in [20] it was 30.6 µM (active); in [16] it was 27.3 µM (active); in test [5] it was 8.63 µM (active). The Potency in [6] is 34.4 µM (active); in test [17], 43.3 µM (active).

Take `O=[N+]([O-])c1c(Cl)c(Cl)cc(Cl)c1Cl`: the Potency entry in test [8], in [11], in test [12], in [13], in test [18] and in [3] was “inactive” throughout. The Potency result in test [15], in [4], in [20], in [5], in [6] and in test [17] was “inactive” each time. Also, the Potency entry in test [7] is “inactive”. The compound was classed as inactive in test [9] and in [10].

On to `ClC(Cl)=C(c1ccc(Cl)cc1)c1ccccc1Cl`, for which the Potency in test [14] is 24.5 µM (active); in [2], 21.7 µM (active). Moreover, the Potency result in test [18], in test [3], in [4], in test [20], in [5] and in [7] was “inactive” throughout.

Take `Cc1cc(C(C)(C)c2ccc(O)c(C)c2)ccc1O`: the Potency was 13 µM (active) in test [1]; 29.2 µM (active) in test [2]; 108 µM (active) in test [19]; 20.8 µM (active) in test [15]; 29.2 µM (active) in test [16]; 20.7 µM (active) in test [6]. Also, the Potency in [17] is 41.2 µM (active); in test [7], 1.91 µM (active). The Potency entry in test [8], in test [11], in [12], in [13], in test [3] and in [4] was “inactive” throughout. Also, the call in test [9] and in [10] was inactive.

For the compound `COCCOC(=O)c1ccccc1C(=O)OCCOC`, in [1], the Potency result is “inactive”.

With `Nc1ccc(Cl)cc1[N+](=O)[O-]`, in test [1], the Potency entry is “inactive”.
